Experiment [1] deals with human Thromboxane A2 Receptor (TXA2), TBXA2R (gene 6915) (UniProt P21731). Kind of experiment: NVS_GPCR_hTXA2: NovaScreen (NVS) G Protein-Coupled Receptor Assay for human Thromboxane A2 Receptor (TXA2) (AID 2283282).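 Further: actives reduce bound radioligand signal relative to DMSO baseline.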 A digest of the protocol:
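Screening ran at 25 uM in duplicate, with concentration series for confirmed actives. Each test measures radioligand binding to human platelet protein after 1 h, cell-free, using filter-based scintillation detection of signal loss relative to DMSO.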

Experiment [2] deals with Sodium channel protein type 1 subunit alpha (Rattus norvegicus) (UniProt P04774). In words: NVS_IC_rNaCh_site2: NovaScreen (NVS) Ion Channel Assay for rat Sodium Channel, Site 2 (NaCh) (AID 2283322).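 Further: hit means loss of radioligand binding signal relative to DMSO so AC50 marks displacement.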 The method, boiled down:
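Initial duplicate single-point testing at 25 uM, followed by concentration-response runs for actives. Binding of radioligand to rat forebrain membranes quantified after 1 h via filter-based radiodetection.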

Experiment [3] has as its target human Adenosine A1 Receptor (AdoRA1), ADORA1 (gene 134) (UniProt P30542). Kind of experiment: NVS_GPCR_hAdoRA1: NovaScreen (NVS) G Protein-Coupled Receptor Assay for human Adenosine A1 Receptor (AdoRA1) (AID 2283254). The method, boiled down: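 Radioligand binding was run on human cortical membranes, cell-free, with filter-based scintillation counting 1 h after dosing. The primary screen was duplicate at 25 uM, followed by concentration series. Signal loss versus DMSO was fitted positive-direction.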

In experiment [4] the target is human Adenosine A2a Receptor (AdoRA2a), ADORA2A (gene 135) (UniProt P29274). Kind of experiment: NVS_GPCR_hAdoRA2a: NovaScreen (NVS) G Protein-Coupled Receptor Assay for human Adenosine A2a Receptor (AdoRA2a) (AID 2283256). A digest of the protocol:
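HEK293-derived receptor preparation, radioligand displacement, 1.5 h, filtration + scintillation read. Loss of bound signal scored vs DMSO. Single-point 25 uM in duplicate first, then concentration-response for actives.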

Experiment [5] deals with rat Thyrotropin Releasing Hormone Receptor (TRH), Trhr (gene 25570) (UniProt Q01717). In words: NVS_GPCR_rTRH: NovaScreen (NVS) G Protein-Coupled Receptor Assay for rat Thyrotropin Releasing Hormone Receptor (TRH) (AID 2283329).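 Further: hit means lower bound tracer signal versus DMSO baseline.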 A digest of the protocol:
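Rat forebrain membranes; radioligand displacement at TRH receptor by filter-based scintillation counting, read 4 h after dosing. Duplicate single-point screen at 25 uM, actives rerun in concentration series; loss of signal relative to DMSO.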

Experiment [6] addresses rat Peripheral-type Benzodiazepine Receptor (PBR), Tspo (gene 24230) (UniProt P16257). In words: NVS_MP_rPBR: NovaScreen (NVS) Membrane Protein Assay for rat Peripheral-type Benzodiazepine Receptor (PBR) (AID 2283335). A digest of the protocol: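 Single-concentration duplicate screening at 25 uM preceded concentration-series retesting of actives. Binding of a specific radioligand to rat kidney membrane PBR was read by filtration radiodetection after 1 h, with plate-wise positive and negative controls.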

The nature of experiment [7]: NVS_IC_rCaBTZCHL: NovaScreen (NVS) Ion Channel Assay for Calcium Channel, Type L, Benzothiazepine Site (CaBTZCHL) (AID 2283337). The method, boiled down: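 Rat cortical membrane preparation, cell-free. Radioligand displaced by test chemical; 1.5 h incubation; filtration, scintillation count. DMSO = negative control/baseline. Primary: duplicate, 25 uM; secondary: concentration series.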

For experiment [8], the target named is bovine Estrogen Receptor (ER), ESR1 (gene 407238) (UniProt P49884). In words: NVS_NR_bER: NovaScreen (NVS) Nuclear Receptor Binding Assay for bovine Estrogen Receptor (ER) (AID 2283345).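 Further: actives lower the bound radioligand count which means they displace the ER ligand.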 A digest of the protocol:
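Cell-free radioligand binding with bovine uterine membrane extracts, read 18 hours after dosing by scintillation counting. Loss of signal versus DMSO baseline indicates displacement. Primary screen run in duplicate at 25 uM, actives followed in concentration series.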

The target in experiment [9] is D(1A) dopamine receptor (Homo sapiens) (UniProt P21728). Kind of experiment: NVS_GPCR_hDRD1: NovaScreen (NVS) G Protein-Coupled Receptor Assay for human Dopamine Receptor D1 (DRD1) (AID 2283269). The method, boiled down:
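Radioligand displacement binding on membranes/protein extracted from HEK293 expressing human D1, cell-free; read 1 h after dosing by filter-based scintillation counting. Primary screen in duplicate at 25 uM, actives followed up in concentration series; signal loss versus DMSO baseline.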

Experiment [10] has as its target human Peripheral-type Benzodiazepine Receptor (PBR), TSPO (gene 706) (UniProt P30536). In words: NVS_MP_hPBR: NovaScreen (NVS) Membrane Protein Assay for human Peripheral-type Benzodiazepine Receptor (PBR) (AID 2283331).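 Further: hits reduce radioligand binding relative to DMSO baseline.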 The method, boiled down: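 Using human colon-derived membranes, this one-endpoint binding test reads radioligand loss by scintillation after 1 h. Screening started at 25 uM in duplicate, with positive and negative controls on every plate, and actives moved to dose series.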

For experiment [11], the target named is human Androgen Receptor (AR), AR (gene 367) (UniProt P10275). Kind of experiment: NVS_NR_hAR: NovaScreen (NVS) Nuclear Receptor Binding Assay for human Androgen Receptor (AR) (AID 2283332). The method, boiled down: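 Actives from a duplicate 25 uM single-point screen went on to concentration series. Read-out after 20 h was scintillation counting of displaced radioligand in LnCAP extract, with DMSO as baseline.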
Chain of human Androgen Receptor (AR), AR (gene 367) (P10275 whole entry, looked up): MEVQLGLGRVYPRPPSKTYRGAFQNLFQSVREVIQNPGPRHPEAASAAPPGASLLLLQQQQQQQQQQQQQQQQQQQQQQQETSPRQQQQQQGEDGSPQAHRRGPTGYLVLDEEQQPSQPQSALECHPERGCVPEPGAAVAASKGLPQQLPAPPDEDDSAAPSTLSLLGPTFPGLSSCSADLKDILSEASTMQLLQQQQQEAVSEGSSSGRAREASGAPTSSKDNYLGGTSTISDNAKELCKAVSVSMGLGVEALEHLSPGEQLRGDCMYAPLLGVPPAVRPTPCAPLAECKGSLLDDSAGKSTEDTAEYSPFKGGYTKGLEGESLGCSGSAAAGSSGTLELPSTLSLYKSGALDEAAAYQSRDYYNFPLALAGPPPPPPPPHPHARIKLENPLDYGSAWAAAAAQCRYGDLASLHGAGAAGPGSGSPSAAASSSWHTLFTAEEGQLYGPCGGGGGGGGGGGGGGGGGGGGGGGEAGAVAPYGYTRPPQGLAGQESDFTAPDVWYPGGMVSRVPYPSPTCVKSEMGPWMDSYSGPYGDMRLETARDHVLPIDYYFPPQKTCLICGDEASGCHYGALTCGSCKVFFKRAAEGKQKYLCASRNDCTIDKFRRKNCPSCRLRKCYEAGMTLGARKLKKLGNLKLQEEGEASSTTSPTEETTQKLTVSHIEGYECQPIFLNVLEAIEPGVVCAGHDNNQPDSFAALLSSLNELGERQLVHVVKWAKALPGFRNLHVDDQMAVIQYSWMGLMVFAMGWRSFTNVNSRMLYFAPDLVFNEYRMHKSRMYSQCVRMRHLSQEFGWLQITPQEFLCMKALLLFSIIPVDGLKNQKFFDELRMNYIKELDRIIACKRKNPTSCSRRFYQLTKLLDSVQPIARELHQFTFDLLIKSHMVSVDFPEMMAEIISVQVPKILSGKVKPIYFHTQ

Experiment [12] has as its target rat Neonicotinoid receptor (NNR), Chrna7 (gene 25302) (UniProt Q05941). In words: NVS_LGIC_rNNR_BungSens: NovaScreen (NVS) Ligand-Gated Ion Channel Assay for rat Neonicotinoid receptor (NNR) (AID 2283315). A digest of the protocol:
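Rat cortical membrane preparation incubated 2.5 h with tritiated or iodinated radioligand and test chemical. Bound radioactivity was filtered and counted by scintillation, and displacement was analysed against DMSO.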

Experiment [13] addresses human Neurokinin, NK2 Receptor, TACR2 (gene 6865) (UniProt P21452). In words: NVS_GPCR_hNK2: NovaScreen (NVS) G Protein-Coupled Receptor Assay for human Neurokinin, NK2 Receptor (AID 2283278).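 Further: actives reduce bound radioligand signal relative to DMSO baseline.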 The method, boiled down: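 Radioligand binding on membranes from CHO cells expressing receptor, filter-based scintillation read 4 h after dosing. Initial duplicate screen at 25 uM, actives in concentration series; loss of signal versus DMSO.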

The target of experiment [14] is human Opioid Receptor Mu (Opiate Mu), OPRM1 (gene 4988) (UniProt P35372). Kind of experiment: NVS_GPCR_hOpiate_mu: NovaScreen (NVS) G Protein-Coupled Receptor Assay for human Opioid Receptor Mu (Opiate Mu) (AID 2283290).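 Further: hits lower bound tracer signal versus DMSO meaning displacement of the ligand.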 A digest of the protocol:
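Radioligand displacement binding on membranes from CHO cells expressing the receptor, 2.5 h after dosing, filter-based scintillation counting; loss of signal vs DMSO baseline. Screened in duplicate at 25 uM, actives then run in concentration series.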

SMILES strings stand for the structures. Results filed as inconclusive are left out. Active and inactive are the calls of the source. How the source made its calls: active means hit-call score of the fitted dose curve at least 0.9, where 1 is the maximum; inconclusive means response in the unintended direction; inactive means score below 0.9.

By AC50 is commonly meant the concentration giving half of the maximal activity seen.

Chain of D(1A) dopamine receptor (Homo sapiens) (P21728 whole entry, looked up): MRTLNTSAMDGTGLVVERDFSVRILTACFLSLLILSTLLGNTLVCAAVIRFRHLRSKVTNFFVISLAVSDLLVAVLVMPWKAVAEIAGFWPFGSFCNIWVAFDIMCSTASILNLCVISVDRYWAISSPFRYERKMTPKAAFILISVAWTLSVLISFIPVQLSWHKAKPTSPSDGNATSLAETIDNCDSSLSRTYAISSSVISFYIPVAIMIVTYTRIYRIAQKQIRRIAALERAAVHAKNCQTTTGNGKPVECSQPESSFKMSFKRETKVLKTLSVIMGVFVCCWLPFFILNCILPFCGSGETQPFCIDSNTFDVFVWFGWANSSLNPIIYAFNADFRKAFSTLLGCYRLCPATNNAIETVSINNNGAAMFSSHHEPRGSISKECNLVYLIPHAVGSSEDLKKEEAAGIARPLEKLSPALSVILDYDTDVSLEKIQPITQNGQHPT
Chain of human Adenosine A2a Receptor (AdoRA2a), ADORA2A (gene 135) (P29274 whole entry, looked up): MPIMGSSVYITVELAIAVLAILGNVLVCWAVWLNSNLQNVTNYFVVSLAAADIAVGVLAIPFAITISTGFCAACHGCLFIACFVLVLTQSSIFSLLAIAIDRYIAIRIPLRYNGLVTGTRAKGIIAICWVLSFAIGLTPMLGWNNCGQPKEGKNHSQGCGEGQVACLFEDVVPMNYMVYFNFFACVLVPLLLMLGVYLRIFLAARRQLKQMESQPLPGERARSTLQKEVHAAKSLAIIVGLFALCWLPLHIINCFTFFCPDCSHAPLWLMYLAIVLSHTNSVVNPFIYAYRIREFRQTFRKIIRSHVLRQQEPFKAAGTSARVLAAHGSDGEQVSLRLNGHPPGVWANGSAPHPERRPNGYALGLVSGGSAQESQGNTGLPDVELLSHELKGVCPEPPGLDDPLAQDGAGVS
Chain of human Adenosine A1 Receptor (AdoRA1), ADORA1 (gene 134) (P30542 whole entry, looked up): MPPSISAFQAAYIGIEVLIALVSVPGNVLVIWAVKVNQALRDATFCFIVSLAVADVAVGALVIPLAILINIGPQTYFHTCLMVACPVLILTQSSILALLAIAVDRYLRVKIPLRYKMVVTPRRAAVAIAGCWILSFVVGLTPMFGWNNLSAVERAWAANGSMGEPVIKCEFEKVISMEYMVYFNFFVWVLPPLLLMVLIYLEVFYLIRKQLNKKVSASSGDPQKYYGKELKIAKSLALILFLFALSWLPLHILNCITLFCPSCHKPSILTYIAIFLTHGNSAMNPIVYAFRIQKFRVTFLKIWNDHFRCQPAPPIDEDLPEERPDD
Chain of rat Thyrotropin Releasing Hormone Receptor (TRH), Trhr (gene 25570) (Q01717 whole entry, looked up): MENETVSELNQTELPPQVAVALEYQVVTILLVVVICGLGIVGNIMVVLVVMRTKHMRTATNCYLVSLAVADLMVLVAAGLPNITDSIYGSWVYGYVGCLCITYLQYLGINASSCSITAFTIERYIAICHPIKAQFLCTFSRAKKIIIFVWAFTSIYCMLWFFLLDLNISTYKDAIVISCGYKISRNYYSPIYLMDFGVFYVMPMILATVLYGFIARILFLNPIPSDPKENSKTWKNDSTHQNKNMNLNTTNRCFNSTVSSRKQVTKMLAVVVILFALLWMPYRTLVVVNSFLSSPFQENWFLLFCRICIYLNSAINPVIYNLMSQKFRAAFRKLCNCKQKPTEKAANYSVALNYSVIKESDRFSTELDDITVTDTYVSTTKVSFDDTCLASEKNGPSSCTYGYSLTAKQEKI
Chain of human Peripheral-type Benzodiazepine Receptor (PBR), TSPO (gene 706) (P30536 whole entry, looked up): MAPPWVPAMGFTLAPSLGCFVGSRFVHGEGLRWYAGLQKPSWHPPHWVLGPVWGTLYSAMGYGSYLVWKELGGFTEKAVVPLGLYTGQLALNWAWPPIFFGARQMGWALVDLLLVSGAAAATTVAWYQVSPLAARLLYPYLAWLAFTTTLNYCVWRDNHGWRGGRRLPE
Chain of rat Peripheral-type Benzodiazepine Receptor (PBR), Tspo (gene 24230) (P16257 whole entry, looked up): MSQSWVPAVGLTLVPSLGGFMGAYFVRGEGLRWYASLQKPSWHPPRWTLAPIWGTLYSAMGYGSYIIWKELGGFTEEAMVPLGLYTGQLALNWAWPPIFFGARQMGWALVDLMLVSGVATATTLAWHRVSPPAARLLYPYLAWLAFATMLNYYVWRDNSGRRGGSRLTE
Chain of bovine Estrogen Receptor (ER), ESR1 (gene 407238) (P49884 whole entry, looked up): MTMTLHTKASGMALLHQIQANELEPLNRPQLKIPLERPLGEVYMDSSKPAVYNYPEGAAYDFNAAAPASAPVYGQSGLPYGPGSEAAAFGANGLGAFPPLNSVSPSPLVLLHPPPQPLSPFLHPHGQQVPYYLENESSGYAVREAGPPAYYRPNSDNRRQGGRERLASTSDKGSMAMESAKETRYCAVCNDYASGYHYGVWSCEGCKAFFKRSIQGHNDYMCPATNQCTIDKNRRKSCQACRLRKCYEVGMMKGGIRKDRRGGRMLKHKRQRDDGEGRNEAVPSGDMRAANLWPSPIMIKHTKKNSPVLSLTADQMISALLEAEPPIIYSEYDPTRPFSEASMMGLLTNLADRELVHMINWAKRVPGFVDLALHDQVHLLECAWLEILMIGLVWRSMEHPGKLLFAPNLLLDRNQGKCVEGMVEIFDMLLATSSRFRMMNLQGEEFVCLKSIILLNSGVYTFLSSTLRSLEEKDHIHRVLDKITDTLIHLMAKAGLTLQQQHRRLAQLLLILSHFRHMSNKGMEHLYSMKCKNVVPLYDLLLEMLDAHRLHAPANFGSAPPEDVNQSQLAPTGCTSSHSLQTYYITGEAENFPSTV
Chain of human Thromboxane A2 Receptor (TXA2), TBXA2R (gene 6915) (P21731 whole entry, looked up): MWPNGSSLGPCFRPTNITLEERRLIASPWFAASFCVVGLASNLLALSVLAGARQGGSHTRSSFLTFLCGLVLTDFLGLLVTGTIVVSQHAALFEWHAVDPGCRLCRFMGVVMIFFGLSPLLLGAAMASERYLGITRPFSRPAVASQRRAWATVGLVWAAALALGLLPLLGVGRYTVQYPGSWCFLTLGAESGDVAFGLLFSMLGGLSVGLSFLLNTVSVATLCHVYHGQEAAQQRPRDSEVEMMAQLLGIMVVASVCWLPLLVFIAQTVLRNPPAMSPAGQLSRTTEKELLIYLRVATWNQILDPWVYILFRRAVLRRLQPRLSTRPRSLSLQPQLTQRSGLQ
Chain of human Opioid Receptor Mu (Opiate Mu), OPRM1 (gene 4988) (P35372 whole entry, looked up): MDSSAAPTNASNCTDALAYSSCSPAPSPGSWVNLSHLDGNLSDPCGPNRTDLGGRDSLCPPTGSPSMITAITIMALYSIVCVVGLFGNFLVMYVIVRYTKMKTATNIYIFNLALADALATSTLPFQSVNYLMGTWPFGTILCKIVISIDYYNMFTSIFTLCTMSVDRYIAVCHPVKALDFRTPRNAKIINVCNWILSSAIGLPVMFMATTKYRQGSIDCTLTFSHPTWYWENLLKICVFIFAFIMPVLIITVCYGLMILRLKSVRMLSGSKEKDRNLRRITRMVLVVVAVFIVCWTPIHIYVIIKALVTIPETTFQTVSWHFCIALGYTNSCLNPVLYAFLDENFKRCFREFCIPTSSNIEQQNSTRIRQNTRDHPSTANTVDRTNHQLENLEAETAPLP
Chain of rat Neonicotinoid receptor (NNR), Chrna7 (gene 25302) (Q05941 whole entry, looked up): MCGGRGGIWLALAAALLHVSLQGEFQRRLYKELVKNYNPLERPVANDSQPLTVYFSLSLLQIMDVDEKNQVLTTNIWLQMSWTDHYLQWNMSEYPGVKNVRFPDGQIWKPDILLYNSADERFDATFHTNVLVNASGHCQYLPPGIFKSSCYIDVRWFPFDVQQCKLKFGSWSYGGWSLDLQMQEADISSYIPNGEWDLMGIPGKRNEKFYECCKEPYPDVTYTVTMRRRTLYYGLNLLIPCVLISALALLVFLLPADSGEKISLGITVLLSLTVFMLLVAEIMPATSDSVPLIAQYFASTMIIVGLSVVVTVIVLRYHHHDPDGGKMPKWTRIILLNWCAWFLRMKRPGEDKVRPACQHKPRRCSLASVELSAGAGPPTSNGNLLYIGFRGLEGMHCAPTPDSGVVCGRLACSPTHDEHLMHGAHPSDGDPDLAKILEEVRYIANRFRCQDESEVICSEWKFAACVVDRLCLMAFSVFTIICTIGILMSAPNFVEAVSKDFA

`CC(=O)c1ccccc1N`: the call in [1] was inactive. In addition, the concentration at half-maximal activity (AC50) in experiment [2] was 1.65 µM (active).

With `CCOCN(C(=O)CS(=O)(=O)O)c1c(C)cccc1CC`, the outcome in [1] was inactive.

`O=C(c1ccccc1)c1ccc(O)cc1O`: the compound was classed as inactive in experiment [3], in experiment [1], in experiment [5], in experiment [6] and in experiment [7]. The AC50 in [4] was 29.7 µM (active); in experiment [8] it was 8.41 µM (active).

Turning to `CN1CN(C)CN(C)C1`, the compound was classed as inactive in [9].

Regarding `O=C1c2c(O)ccc(Nc3ccc(CCO)cc3)c2C(=O)c2c([N+](=O)[O-])ccc(O)c21`, the call in [1] was inactive. The AC50 in experiment [10] is 9.9 µM (active); in experiment [11], 13.8 µM (active); in experiment [6], 2.38 µM (active).

As for `Nc1c(Br)cc([N+](=O)[O-])cc1Br`, the call in [4] and in [12] was inactive.

`O=C=Nc1cccc2c(N=C=O)cccc12`: in experiment [9], the call was inactive. The AC50 was 672 nM (active) in experiment [1] and 0.353 µM (active) in [10].

Turning to `CCN(CC)c1ccc(N=Nc2ccccc2)cc1`, the outcome in experiment [9] and in [13] was inactive.

With `CCC(C)CO` (centres undefined), in experiment [3], the outcome was inactive.

As to `Nc1cccnc1N`, the AC50 in [3] is 9.6 µM (active).

In the case of `CCOC(C=C(C)CCC=C(C)C)OCC`, the outcome in [4] and in [1] was inactive.

As to `CCN=C1C=CC(=C(c2ccc(N(CC)CC)cc2)c2ccc(N(CC)CC)cc2)c2ccccc21`, the outcome in experiment [5] was inactive. Besides, the figures for the AC50 in experiment [10] and in experiment [6] were 0.0669 µM (active) and 0.185 µM (active), respectively.

For `Brc1ccccn1`, the compound was called inactive in experiment [2].

As to `CCN=c1cc2oc3cc(NCC)c(C)cc3c(-c3ccccc3C(=O)OCC)c-2cc1C`, the call in [5] was inactive. Also, the AC50 is 0.443 µM (active) in experiment [10], 5.08 µM (active) in [6] and 8.97 µM (active) in experiment [8].

`CCc1cc(Cc2cc(CC)c(N)c(CC)c2)cc(CC)c1N`: the concentration at half-maximal activity (AC50) in experiment [6] was 6.66 µM (active). The call in experiment [8] was inactive.

For the compound `CC(C)(C)C(=O)C1C(=O)c2ccccc2C1=O`, the outcome in experiment [8] was inactive.

For `CCCCOC(=O)C(C)O` (centres undefined), the compound was called inactive in experiment [5].

Turning to `C[C@]12CC[C@H]3C(=CCc4cc(O)ccc43)[C@@H]1CCC2=O`, the compound was classed as inactive in [5]. The AC50 in [11] was 0.661 µM (active); in experiment [8] it was 0.0129 µM (active).

As for `O=C=NCc1cccc(CN=C=O)c1`, in [2], the outcome was inactive. In addition, the AC50 in [10] was 4.21 µM (active).

As to `O=C(c1ccccc1)c1ccc(Cl)cc1`, the AC50 in [6] is 12.6 µM (active).

As for `CCCC(=O)OCC(COC(=O)CCC)OC(=O)CCC`, the call in [2] and in experiment [10] was inactive.

With `C#CC(O)CCC` (centres undefined), the AC50 in [14] was 5.3 µM (active). Also, in experiment [11], the compound was classed as inactive.

Take `CC(C)(C)c1cc(CCC(=O)NCCCCCCNC(=O)CCc2cc(C(C)(C)C)c(O)c(C(C)(C)C)c2)cc(C(C)(C)C)c1O`: the outcome in experiment [2] was inactive.

Regarding `CCCCOC(=O)[C@H](C)O`, the compound was called inactive in experiment [5].

With `CCC(Cc1c(I)cc(I)c(N)c1I)C(=O)O` (centres undefined), the compound was classed as inactive in [5] and in [8].

As to `CC(C)Nc1ccc(NC(C)C)c2c1C(=O)c1ccccc1C2=O`, the AC50 in experiment [10] is 3.66 µM (active); in experiment [6] it was 0.666 µM (active).

These data come from PubChem BioAssay (EPA / NIEHS).
